Screening results (PubChem BioAssay)
HT1080-NT tox: qHTS for induction of synthetic lethality in tumor cells producing 2HG: qHTS for the HT-1080-NT fibrosarcoma cell line | HT-1080-NT fibrosarcoma viability, CellTiter-Glo ATP luminescence, 48 h | Potency, µM (series often up to 46.1 µM), actives largely listed as cytotoxic | 360,000 tested, 1.6% active;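 further: NT is the 2HG producing partner of a matched IDH1 knockdown line; nearly all actives have a fitted effect of over 55% in size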
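HT-1080-NT; 750 cells/well; 5% FBS RPMI; 48 h compound, 37 degrees C; CellTiter-Glo luminescence; curve fitting and curve-class assignment.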
IL-1B inflam inh: qHTS for Inhibitors of Inflammasome Signaling: IL-1-beta AlphaLISA Primary Screen; activity change, % at 57.5 µM; THP-1 LPS/ATP IL-1B secretion, AlphaLISA, 16 h; hits give low values; AID 743279, 2014; 360,000 tested, 4.7% active; in the data active means activity change below about -50%; inconclusive means mostly about -30% to -49%
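THP-1 cells pretreated 1 hr with compounds (up to 57.5 uM final), then stimulated with LPS (250 ng/mL final) plus ATP (1.25 mM final); secreted IL-1B measured by AlphaLISA after 16 hr, decreased signal indicating inhibition.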
DT40 TDP1 no CPT: qHTS for Inhibitors of human tyrosyl-DNA phosphodiesterase 1 (TDP1): qHTS in cells in absence of CPT | DT40 Tdp1-/- hTDP1 cells, no CPT, ATP luminescence, 48 h | Potency, µM (doses to about 46.2 µM), hits mostly inhibitors | 420,000 tested, 15% active | AID 686978, 2013; further: nearly all actives have a fitted effect of over 55% in size
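Camptothecin absent (DMSO only). Human TDP1-complemented DT40 knockout cells, 400 cells/well, 37 °C for minimum 48 hr; ATP measured via CellTiter-Glo, 30 min dark incubation, luminescence.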
TDP1 cell CPT: qHTS for Inhibitors of human tyrosyl-DNA phosphodiesterase 1 (TDP1): qHTS in cells in presence of CPT | chicken DT40 Tdp1-/-;hTDP1 cells + 20 nM CPT, ATP luminescence, 48 h | Potency, µM (series often up to 46.2 µM), hits mostly inhibitors | 420,000 tested, 12% active | AID 686979, 2013; further: nearly all actives have a fitted effect of over 55% in size
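Chicken DT40 Tdp1-/- cells stably complemented with human TDP1 were seeded at 400 cells/well in medium containing 20 nM camptothecin, exposed to pin-transferred compounds, and grown at 37 °C for at least 48 hr. Viability was read as ATP luminescence.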
HT1080 IDH1KD tx: qHTS for induction of synthetic lethality in tumor cells producing 2HG: qHTS for the HT-1080-IDH1KD cell line | 360,000 tested, 2% active | AID 686971, 2013 | HT-1080 IDH1 knockdown viability, ATP luminescence, 48 h | Potency, µM (highest dose often 46.1 µM), actives largely listed as cytotoxic
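In this qHTS, HT-1080 cells depleted of IDH1 are exposed for 48 h at 37 °C to compound titrations. Toxicity is scored from CellTiter-Glo luminescence, with DMSO as full viability and medium alone as none.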
A number is an active result; - = inactive; ? = inconclusive; . = no result given; [ ] = remark or other dose. Hits are enriched below; roughly 19% of the tested compounds scored in any of these assays. Unless noted, the call rests on the fitted dose curve; in most records, active means well fitted curve in the direction sought with a large enough effect; inconclusive means small, poorly fitted or top-dose-only effect, or another doubt; inactive means no such curve, though single readings can be large; an effect the other way counts as inactive or inconclusive.

SMILES | HT1080-NT tox | IL-1B inflam inh | DT40 TDP1 no CPT | TDP1 cell CPT | HT1080 IDH1KD tx
Cc1cc(C)c2c(=O)n(CC(=O)NCCCN3CCN(c4ccccc4F)CC3)sc2n1 | ? | ? | 3.26µM | 4.61µM | -
COc1ccc(-n2c(SCCC#N)nnc2-c2cc(Cl)ccc2OC)cc1Cl | ? | - | 16.4µM | ? | 29.1µM
COCCOC(=O)c1c(-c2ccccc2)c(-c2ccccc2)nn(C)c1=O | . | . | 21µM | ? | .
CC(C)=CC(O)C/C(C)=C/COc1ccc2ccc(=O)oc2c1 (configuration not stated) | 23.1µM | ? | 9.2µM | 7.31µM | ?
Cc1cccc(/C=N/NC(=O)c2ccc(NC(=O)c3ccc(F)cc3)cc2)n1 | - | - | ? | - | -
CCN(Cc1ccccc1)C(=O)Cn1c(=O)cc(C)c2c(C)nn(-c3cccc(F)c3)c21 | . | . | 21µM | 18µM | .
CCN1CCN(c2ccc(S(=O)(=O)N3CCCCC3)cc2NC(=O)c2ccc([N+](=O)[O-])o2)CC1 | - | - | 7.3µM | 8.2µM | -
COc1cccc(CCNC(=O)c2cnc3sc(N4CCCC4)nn3c2=O)c1 | . | . | 16.4µM | 14.6µM | .
COc1cccc(CCNC(=O)c2cc(COc3ccc(C)c(C)c3)on2)c1OC | - | - | 14.6µM | ? | -
CC1(c2nnnn2-c2ccc3c(c2)OCCO3)CCC(=O)N1CCc1ccc(O)cc1 (configuration not stated) | - | - | - | - | -
O=P(O)(O)C(O)C(F)(F)C(F)(F)C(F)(F)C(F)F (configuration not stated) | - | - | - | - | -
Cc1cccc2sc(N(CCCN(C)C)C(=O)COc3ccc(Cl)cc3)nc12 | ? | -60 | ? | ? | ?
COc1ccc(N2CCN(S(=O)(=O)c3ccc4c(c3)CCCC4)CC2)c([N+](=O)[O-])c1 | ? | -61.8 | 23.1µM | 16.4µM | -
CC1(C)N=C(N)NC(=NCCCOc2ccc([N+](=O)[O-])cc2)N1 | - | - | - | - | -
CCC(C)c1ccc(NC(=O)C2CC3CCC2C3)cc1 (configuration not stated) | - | -55 | 26µM | ? | -
Cc1oc2ccc(O)c(CN3CCN(Cc4ccccc4)CC3)c2c1C(=O)Nc1ccccc1 | . | . | ? | 23µM | .
CCOC(=O)C(=O)Nc1nc(-c2ccc3c(c2)CCN3C(=O)C2CC2)c(C)s1 | - | - | - | - | -
COc1cccc(C2=CC(c3ccccc3F)n3ncc(C(=O)Nc4ccc(F)cc4)c3N2)c1 (configuration not stated) | . | . | 18.4µM | ? | .
CN1C[C@@H]2[C@@H]3C(=O)N(Cc4ccccc4)C(=O)[C@@H]3[C@](C)(C1=O)N2C(=O)c1ccc(F)cc1 | - | - | - | - | -
COc1cc(C(=O)NCC(=O)N/N=C(\C)Cc2ccccc2)cc(OC)c1OC | - | - | - | - | -
CCN(CC)C(=O)C1=C(C)N(Cc2ccccc2)C(=O)C(CC(=O)NCCc2ccccn2)C1 (configuration not stated) | - | - | - | - | -
Cc1ccc2oc(C(=O)Nc3ccc(S(=O)(=O)N4CCCC(C)C4)cc3)cc(=O)c2c1 (configuration not stated) | . | . | 8.2µM | 16µM | .
Cc1ccc(O/C=C2/Nn3c(nnc3-c3cc(-c4ccccc4)n[nH]3)S2)cc1 | . | . | 16µM | 7.1µM | .
COCCN(C(=O)COC(=O)c1cccnc1SC)c1c(N)n(Cc2ccccc2)c(=O)[nH]c1=O | - | - | - | - | -
COC(=O)c1ccc2nc(-c3ccc(C#N)cc3)c(Cc3cccc(Cl)c3)n2c1 | - | - | 21µM | 21µM | -
SMILES | HT1080-NT tox | IL-1B inflam inh | DT40 TDP1 no CPT | TDP1 cell CPT | HT1080 IDH1KD tx
C=C(C)CN(CC)C(=O)CN1C(=O)NC(C)(c2ccc3ccccc3c2)C1=O (configuration not stated) | - | - | - | - | -
CNc1ccc(Br)cc(C(=O)/C=C/c2cc(OC)ccc2OC)c1=O | ? | -99 | 10µM | 21µM | ?
O=C(COc1ccccc1)N1CCN(C(=O)Cc2ccccc2)CC1 | - | - | - | - | -
C1=Cc2ccccc2/C1=C\c1cc[cH-]c1.[Fe+2].c1cc[cH-]c1 | . | . | ? | 11µM | .
Cc1ccc(-n2nc3ccc(NC(=O)c4cccc([N+](=O)[O-])c4C)cc3n2)cc1 | ? | - | ? | - | ?
CCNC(=O)C(=O)Nc1ccc2c(c1)N(S(=O)(=O)c1cccs1)CCC2 | - | - | ? | ? | -
CCCC(=O)OCC(=O)NCc1ccc(Cl)cc1 | - | - | - | - | -
O=C(O)CNc1nc(NCc2ccc(Cl)cc2)ccc1[N+](=O)[O-] | - | - | - | - | -
CCOc1ccccc1CNC(=O)c1ccccc1NC(=O)C1=CSCCO1 | - | - | 25.9µM | ? | -
CS(=O)(=O)N1CCc2cc(C(=O)Nc3ccc(S(N)(=O)=O)cc3)ccc21 | . | . | - | - | .
Cc1cccc(CC(C)NC(=O)c2oc3c(F)cccc3c2C)n1 (configuration not stated) | - | - | 10.3µM | ? | -
O=C(Nc1cccc(S(=O)(=O)Nc2ccccc2F)c1)c1ccc2ccccc2n1 | - | -50.9 | 23.1µM | ? | -
COc1ccc(CNC(=O)COC(=O)C2(C)CC2(Cl)Cl)cc1 (configuration not stated) | - | ? | - | - | -
Cc1noc(C)c1COc1cccc(C(=O)NC(C)(C)C)c1 | - | - | - | - | -
COc1cc(Cn2c3ccc(NC(=O)CCc4cccnc4)cc3c(=O)n2C)ccc1F | - | - | ? | 9.2µM | -
CC1(C)COC(c2ccc3c(c2)OCO3)OC1 | - | - | - | - | -
COc1cc2nc(N3CCCCC3)nc(NC3CCN(C)CC3)c2cc1OC | 20µM | . | 7.9µM | 7.9µM | 11µM
COc1ccc(C(C(=O)NC2CCCC2)n2c(-c3cccs3)nc3ccccc32)cc1 (configuration not stated) | - | - | ? | ? | -
O=C1CSC(c2ccccn2)N1c1ccc(F)cc1F (configuration not stated) | - | - | - | - | -
COc1ccc(S(=O)(=O)N2CCCC2)cc1C(=O)O | - | - | - | - | -
Cc1ccccc1-c1nc(CN2CCC(C(=O)NCCCN3CCCC(C)C3)CC2)c(C)o1 (configuration not stated) | 18µM | . | ? | ? | 9.2µM
